Reference: PubChem BioAssay (NCI)
This is part of a sample that, as a whole, favours compounds with a hit. Of some 79,000 tested, about 15% had one in any assay. The source made the active and inactive calls. No stated cut-off is given here; in the data, active means growth inhibition above about 70%; inactive means the rest.

Tests used:
[1] = NCI Yeast Anticancer Drug Screen. Data for the rad52 strain (AID 147);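 further: 0% = growth of vehicle-treated control cultures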; settings: S. cerevisiae rad52 mutant growth inhibition, active compounds read high
How it was run: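 Inhibition of yeast growth, referenced to vehicle controls, was the measured output for a strain with defective DNA damage repair.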

[2] = NCI Yeast Anticancer Drug Screen. Data for the wt1 strain (AID 149);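 further: 0% = growth of vehicle-treated wt1 cultures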; settings: S. cerevisiae wt1 strain (SPY 50644) growth inhibition, active compounds read high
How it was run: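 Yeast wt1 strain exposed to compounds; growth inhibition measured relative to vehicle-treated controls.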

[3] = NCI Yeast Anticancer Drug Screen. Data for the rad50EPP+ strain (AID 151);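 further: 0% = growth of vehicle-treated control cultures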; settings: S. cerevisiae rad50 mutant strain, active compounds read high
How it was run: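 Genetically defined yeast (rad50EPP+, DNA damage repair alteration) is grown with compound, and inhibition of growth is expressed relative to vehicle-treated controls.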

[4] = NCI Yeast Anticancer Drug Screen. Data for the rad50 strain (AID 155);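 further: 0% = growth of vehicle-only cultures of the same strain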; settings: S. cerevisiae rad50 strain growth inhibition, active compounds read high
How it was run: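 Yeast carrying a defined DNA repair defect were exposed to test compounds, and growth was compared with vehicle-treated controls to give percent inhibition.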

[5] = NCI Yeast Anticancer Drug Screen. Data for the mec2-1 strain (AID 157); settings: S. cerevisiae mec2-1 strain, active compounds read high
How it was run: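 Each compound was tested on mec2-1 yeast, a strain altered in DNA damage repair or cell cycle control. Growth inhibition is reported relative to vehicle.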

[6] = NCI Yeast Anticancer Drug Screen. Data for the rad14 strain (AID 159);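 further: 0% = growth of vehicle-treated control cultures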; settings: S. cerevisiae rad14 strain growth inhibition, active compounds read high
How it was run: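 Yeast cells carrying a defined DNA-repair defect were exposed to compounds, and growth inhibition was calculated relative to vehicle-treated control cultures.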

[7] = NCI Yeast Anticancer Drug Screen. Data for the sgs1 mgt1 strain (AID 161);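 further: 0% = growth of cultures given vehicle only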; settings: S. cerevisiae sgs1 mgt1 strain, active compounds read high
How it was run: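 Test agents were incubated with a DNA-repair-mutant yeast strain. Growth was then read and compared against vehicle-treated controls.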

[8] = NCI Yeast Anticancer Drug Screen. Data for the CLN2oe strain (AID 163);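 further: 0% = growth of vehicle-only control cultures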; settings: S. cerevisiae CLN2oe strain, active compounds read high
How it was run: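 First, the altered yeast strain was treated with each compound; second, its growth was measured; finally, inhibition was derived by comparison with vehicle controls.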

[9] = NCI Yeast Anticancer Drug Screen. Data for the cln2 rad14 strain (AID 165);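 further: 0% = growth equal to vehicle treated cultures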; settings: S. cerevisiae cln2 rad14 strain, active compounds read high
How it was run: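 Test compounds were added to cln2 rad14 yeast cultures; inhibition of growth was then determined by comparison with vehicle treatment.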

[10] = NCI Yeast Anticancer Drug Screen. Data for the bub3 strain (AID 167); settings: S. cerevisiae bub3 mutant strain, active compounds read high
How it was run: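 Compounds were applied to a genetically altered yeast strain carrying a cell-cycle control defect. Growth inhibition was scored against vehicle-treated controls.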

[11] = NCI Yeast Anticancer Drug Screen. Data for the wt2 strain (AID 169);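 further: 0% = growth of vehicle-treated yeast cultures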; settings: S. cerevisiae wt2 strain growth inhibition, active compounds read high
How it was run: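 The panel's yeast strains carry defined changes in DNA repair or cell cycle genes. Each strain is grown with compound, and growth loss is scored relative to vehicle.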

[12] = NCI Yeast Anticancer Drug Screen. Data for the mlh1 strain (AID 171);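 further: 0% = growth of vehicle-treated control cultures of the same strain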; settings: S. cerevisiae mlh1 strain growth inhibition, active compounds read high
How it was run: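 Inhibition values reflect reduced yeast growth in the presence of compound, referenced to vehicle controls, using a strain chosen for its alteration in DNA repair or cell cycle control.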

[13] = NCI Yeast Anticancer Drug Screen. Data for the sgs1 strain (AID 173);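 further: 0% = growth of vehicle-only control cultures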; settings: S. cerevisiae sgs1 mutant, active compounds read high
How it was run: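 Vehicle-treated cultures served as reference for growth inhibition of a yeast strain altered in DNA damage repair or cell cycle control after compound exposure.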

[14] = NCI Yeast Anticancer Drug Screen. Data for the mlh1 rad18 strain (AID 175); settings: S. cerevisiae mlh1 rad18 strain growth inhibition, active compounds read high
How it was run: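 Inhibition values reflect reduced growth of mutant yeast versus vehicle-treated controls following compound exposure; the mutations affect DNA damage repair.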

[15] = NCI Yeast Anticancer Drug Screen. Data for the rad18 strain (AID 177); settings: S. cerevisiae rad18 mutant growth inhibition, active compounds read high
How it was run: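 Steps: expose repair-mutant yeast to compound; measure growth; express as inhibition relative to vehicle control.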

[16] = at 5.0 µM (retest, dose inferred, filed as 0.5)
[17] = at 50.0 µM (retest, dose inferred, filed as 5.0)

Measured: growth inhibition

CN1CCN(c2ccc3nc(-c4ccc5nc(-c6ccc(O)cc6)[nH]c5c4)[nH]c3c2)CC1
inactive: [1]; at 1.2 µM 8% | [1]; at 3.7 µM -1% | [1]; at 33.0 µM 38% | [2]; at 1.2 µM 3% | [2]; at 3.7 µM 5% | [3]; at 1.2 µM -7% | [3]; at 3.7 µM -12% | [4]; at 1.2 µM 6% | [4]; at 3.7 µM 13% | [5]; at 1.2 µM -4% | [5]; at 3.7 µM -17% | [5]; [16] 63% | [6]; at 1.2 µM -16% | [6]; at 3.7 µM -16% | [7]; [16] 43% | [8]; at 1.2 µM 9% | [8]; at 3.7 µM 6% | [9]; [16] 45% | [10]; at 1.2 µM -10% | [10]; at 3.7 µM -1% | [11]; at 1.2 µM -17% | [11]; at 3.7 µM -27% | [12]; at 1.2 µM -10% | [12]; at 3.7 µM -15% | [13]; at 1.2 µM -5% | [13]; at 3.7 µM 2% | [15]; at 1.2 µM -12% | [15]; at 3.7 µM -29%
active: [1]; at 11.0 µM 98% | [1]; at 100.0 µM 98% | [2]; at 11.0 µM 98% | [2]; at 33.0 µM 98% | [2]; at 100.0 µM 97% | [3]; at 11.0 µM 83% | [3]; at 33.0 µM 97% | [3]; at 100.0 µM 97% | [4]; [16] 88% | [4]; at 11.0 µM 98% | [4]; at 33.0 µM 98% | [4]; [17] 99% | [4]; at 50.0 µM 99% | [4]; at 100.0 µM 98% | [5]; at 11.0 µM 97% | [5]; at 33.0 µM 97% | [5]; [17] 99% | [5]; at 50.0 µM 99% | [5]; at 100.0 µM 97% | [6]; at 11.0 µM 97% | [6]; at 33.0 µM 97% | [6]; at 100.0 µM 97% | [7]; [17] 99% | [7]; at 50.0 µM 99.2% | [8]; at 11.0 µM 97% | [8]; at 33.0 µM 98% | [8]; at 100.0 µM 98% | [9]; [17] 99% | [9]; at 50.0 µM 97.8% | [10]; [16] 84% | [10]; at 11.0 µM 97% | [10]; at 33.0 µM 98% | [10]; [17] 99% | [10]; at 50.0 µM 99.2% | [10]; at 100.0 µM 97% | [11]; at 11.0 µM 97% | [11]; at 33.0 µM 98% | [11]; at 100.0 µM 98% | [12]; at 11.0 µM 98% | [12]; at 33.0 µM 97% | [12]; at 100.0 µM 97% | [13]; at 11.0 µM 98% | [13]; at 33.0 µM 98% | [13]; at 100.0 µM 97% | [14]; [16] 71% | [14]; [17] 99% | [14]; at 50.0 µM 99.2% | [15]; at 11.0 µM 97% | [15]; at 33.0 µM 97% | [15]; at 100.0 µM 97%
